In the library only some 9.4% were active in any assay of this set; here they are far more common.
ELG1 DNA repair – ELG1-dependent DNA repair inhibition. HEK293T ELG1-luciferase reporter, luminescence, 16 h; DNA damage induced by 5-fluorouridine. Potency, µM (series often up to 46.1 µM), usual class: inhibitors. hit rate 2.3% among 330,000. AID 504467; further: nearly all actives have a fitted effect of over 55% in size
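HEK293T cells expressing luciferase-tagged ELG1 (2,000/well) received 5-Fluorouridine plus compound or DMSO for 16 hr at 37 °C. Luciferase was read by ONE-Glo luminescence after 30 min at room temperature.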
ELG1 genotoxic – induces genotoxicity in HEK293T cells with luciferase-tagged ELG1; Potency, µM (doses to about 46 µM), most hits filed as activators; HEK293T ELG1-luciferase reporter, luminescence, 16 h; AID 504466; hit rate 1.3% among 330,000; further: nearly all actives have a fitted effect of over 60% in size
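Genotoxicity was scored as increased ELG1-luciferase reporter signal, measured by ONE-Glo luminescence (30 min, room temperature). Compound or vehicle exposure of the HEK293T reporter cells lasted 16 hr at 37°C.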
NPC1 prom act – activators of NPC1 promoter; Huh7 NPC1 promoter luciferase reporter, 24 h; AID 485313; hit rate 2.4% among 320,000; Potency, µM (doses to about 9.22 µM), actives largely listed as activators; further: nearly all actives have a fitted effect of over 60% in size
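In 1536-well qHTS, Huh7 cells harboring an NPC1 promoter–luciferase construct received compound for 24 h; activation was quantified by luminescence following luciferase reagent addition.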
Rab9 prom act – Rab9 promoter activation | Huh7 Rab9 promoter-luciferase reporter, luminescence, 24 h | Potency, µM (top dose mostly 9.22 µM), most hits filed as activators | hit rate 2.8% among 320,000; further: nearly all actives have a fitted effect of over 60% in size
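Luminescence from Amplite-detected luciferase (10 minutes, ambient) reports Rab9 promoter activation. Before that, stable Rab9-luciferase Huh7 cells (1500/well, reduced-serum OP-MEM I plus 10% FBS) were exposed to compound for 24 hours at 37C.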
SMN2 splice enh – SMN2 splice variant enhancement; HEK293 SMN2-luciferase splicing reporter, luminescence, 30-36 h; Potency, µM (doses to about 46.1 µM), usual class: activators; hit rate 2.8% among 210,000; AID 1458; further: nearly all actives have a fitted effect of over 55% in size
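HEK293 cells carry an SMN2 minigene-luciferase reporter in which exon 7 inclusion puts luciferase in frame. Cells were seeded at 2000 cells/well, attached for 10-12 hours, then exposed to compounds for 30-36 hours at 37C before ONE-Glo luminescence.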
FLuc modulator – inhibits or activates purified firefly luciferase, miR-21 counter-screen | purified FLuc, Km substrates, luminescence inhibition | Potency, µM (highest dose often 57.5 µM), actives largely listed as inhibitors | P08659 | hit rate 6.9% among 360,000 | AID 588342; further: nearly all actives have a fitted effect of over 55% in size
Target sequence (P08659 whole entry, looked up): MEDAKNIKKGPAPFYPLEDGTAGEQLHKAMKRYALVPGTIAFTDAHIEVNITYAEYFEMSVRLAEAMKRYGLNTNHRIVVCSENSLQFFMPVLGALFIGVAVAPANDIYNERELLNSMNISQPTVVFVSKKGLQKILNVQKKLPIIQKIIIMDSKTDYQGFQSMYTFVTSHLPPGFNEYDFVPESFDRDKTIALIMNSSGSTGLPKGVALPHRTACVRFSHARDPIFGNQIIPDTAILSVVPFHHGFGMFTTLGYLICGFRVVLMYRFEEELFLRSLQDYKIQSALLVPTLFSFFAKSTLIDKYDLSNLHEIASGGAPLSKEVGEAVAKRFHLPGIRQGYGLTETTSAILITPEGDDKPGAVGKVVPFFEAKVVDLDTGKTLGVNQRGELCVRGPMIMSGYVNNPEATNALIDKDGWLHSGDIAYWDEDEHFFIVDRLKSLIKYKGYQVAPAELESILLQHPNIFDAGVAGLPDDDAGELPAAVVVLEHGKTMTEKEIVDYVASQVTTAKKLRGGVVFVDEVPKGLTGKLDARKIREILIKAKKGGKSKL
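Purified P. pyralis luciferase, 10 nM final, with Km-level 10 uM D-luciferin and 10 uM ATP in 50 mM Tris acetate pH 7.5, 10 mM Mg acetate, 0.01% Tween-20, 0.05% BSA; 6-point qHTS titration about 60 µM downward; luminescence read.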
Large screens that a line does not name were inactive; ! = a repeat was not active. The call rests on the fitted dose curve; in most records, active means well fitted curve in the direction sought with a large enough effect; inconclusive means small, poorly fitted or top-dose-only effect, or another doubt; inactive means no such curve, though single readings can be large; an effect the other way counts as inactive or inconclusive.

Cc1nn(Cc2c(F)c(F)c(F)c(F)c2F)c(C)c1NC(=O)c1cccc(COc2ccc(Cl)cc2)c1	ELG1 DNA repair inconclusive, NPC1 prom act inconclusive, Rab9 prom act inconclusive, SMN2 splice enh 17.8µM, FLuc modulator 12µM
COc1ccc(N(C)C(=O)CCC(=O)Nc2ccc3nc(N4CCOCC4)cc(C)c3c2)c(OC)c1	ELG1 DNA repair inconclusive, FLuc modulator inconclusive (no result: SMN2 splice enh)
CCc1cccc(C)c1NC(=O)c1cnn(-c2ccc(OC)cc2)c1C1CCN(C(=O)OC(C)(C)C)CC1	none (no result: ELG1 DNA repair, ELG1 genotoxic, NPC1 prom act, Rab9 prom act, SMN2 splice enh)
Cn1c(=O)n(C)c2cc(/C=C3/NC(=O)N(Cc4ccccc4)C3=O)ccc21	ELG1 DNA repair inconclusive, ELG1 genotoxic 9.2µM
O=C(c1ccc2c(c1)N(Cc1ccccc1)C(=O)c1ccccc1S2(=O)=O)N1CCN(c2ccccn2)CC1	none (no result: ELG1 DNA repair, ELG1 genotoxic, NPC1 prom act, Rab9 prom act)
Cc1ccc(NC(=O)n2ncc3c(C)cccc32)c(C)c1	ELG1 DNA repair inconclusive, ELG1 genotoxic inconclusive, NPC1 prom act 0.398µM, Rab9 prom act 0.316µM, FLuc modulator 2.39µM! (no result: SMN2 splice enh)
Clc1ccc(SCc2cc(-c3ccccc3)on2)cc1	ELG1 DNA repair inconclusive, ELG1 genotoxic inconclusive
CCCOc1ccc(/C=N/NC(=O)CSc2ccccn2)cc1OC	ELG1 DNA repair inconclusive, Rab9 prom act inconclusive, FLuc modulator 11µM (no result: SMN2 splice enh)
CCc1ccc(C2=CC(c3cccc(OC)c3OC)n3c(nc4ccccc43)N2)cc1 (stereo not drawn)	FLuc modulator 4.3µM (no result: ELG1 DNA repair, ELG1 genotoxic, NPC1 prom act, Rab9 prom act, SMN2 splice enh)
CCOc1ccc(-n2c(SCc3cc(=O)oc4cc(C)ccc34)nnc2-c2cccnc2)cc1	none
COC(=O)c1sc(N)c(C(=O)OC)c1COC(=O)[C@@H](NS(=O)(=O)c1cccc(Cl)c1)C(C)C	ELG1 DNA repair 15µM
CC1CCN(C(=O)c2cc(-c3cccc(Cl)c3)on2)CC1	SMN2 splice enh inconclusive, FLuc modulator 23.9µM (no result: ELG1 DNA repair, ELG1 genotoxic, NPC1 prom act, Rab9 prom act)
COc1ccc(NC(=O)c2cccs2)cc1	ELG1 DNA repair inconclusive, ELG1 genotoxic inconclusive, NPC1 prom act inconclusive, Rab9 prom act inconclusive, SMN2 splice enh 17.8µM, FLuc modulator 15.1µM
C/C(=N/OCO/N=C(\C)c1ccccc1)c1ccccc1	ELG1 DNA repair inconclusive
CC(C)Oc1ccc(CNC(=O)c2sc3ncccc3c2-n2cccc2)cc1	none (no result: ELG1 DNA repair, ELG1 genotoxic, NPC1 prom act, Rab9 prom act, SMN2 splice enh)
Cc1cc(C)c(S(=O)(=O)NCc2csc(-c3ccccc3)n2)c(C)c1	none (no result: ELG1 DNA repair, ELG1 genotoxic, NPC1 prom act, Rab9 prom act)
COc1cc(/C=N/Nc2nc(=O)[nH]nc2C)ccc1O	FLuc modulator inconclusive (no result: SMN2 splice enh)
CCN1C(=O)N/C(=C/c2cc(C)n(Cc3ccccc3)c2C)C1=O	ELG1 DNA repair inconclusive, NPC1 prom act inconclusive, Rab9 prom act inconclusive, FLuc modulator 3.38µM
CN(C)S(=O)(=O)c1ccc2nc(NC(=O)c3cccs3)sc2c1	ELG1 DNA repair inconclusive, ELG1 genotoxic 2.3µM, NPC1 prom act 1.4µM, Rab9 prom act 0.89µM, SMN2 splice enh 11µM, FLuc modulator 1.2µM
Cc1cnc(C(=O)OCC(=O)Nc2ccc(OCc3ccccc3)cc2)cn1	ELG1 DNA repair inconclusive, ELG1 genotoxic inconclusive, NPC1 prom act 2.82µM, Rab9 prom act 2.51µM, FLuc modulator inconclusive (no result: SMN2 splice enh)
CCc1ccc(NC(=O)CSc2ncc(S(=O)(=O)c3cc(C)ccc3C)c(=O)[nH]2)cc1	FLuc modulator 9.5µM (no result: ELG1 DNA repair, ELG1 genotoxic, NPC1 prom act, Rab9 prom act)
CCn1c(SCC(=O)Nc2ccccc2OC)nc2ccccc2c1=O	ELG1 DNA repair inconclusive
COc1ccc(CCC(=O)OCC(=O)NCc2ccc3c(c2)OCO3)cc1	none (no result: SMN2 splice enh)
CC(=O)Nc1nc2ccc(-c3nc4ccccc4o3)cc2s1	ELG1 DNA repair inconclusive, ELG1 genotoxic inconclusive, NPC1 prom act 2.2µM, Rab9 prom act 4.5µM, SMN2 splice enh 5µM, FLuc modulator 3.4µM
Cc1ccccc1NC(=O)CSc1cn(CC(=O)N2CCCCCC2)c2ccccc12	none (no result: ELG1 DNA repair, ELG1 genotoxic, NPC1 prom act, Rab9 prom act, SMN2 splice enh)
COc1cccc(C(=O)Nc2cccc(C(=O)OCc3cc(=O)n4c(C)csc4n3)c2)c1	none (no result: ELG1 DNA repair, ELG1 genotoxic, NPC1 prom act, Rab9 prom act, SMN2 splice enh)
CC1CCN(C(=O)C2COc3ccccc3C2)CC1 (stereo not drawn)	none (no result: ELG1 DNA repair, ELG1 genotoxic, NPC1 prom act, Rab9 prom act, SMN2 splice enh)
CCCCn1c(-c2ccsc2)nc2c1c(=O)[nH]c(=O)n2CCC	ELG1 DNA repair inconclusive, ELG1 genotoxic inconclusive
CC(=O)c1cccc(NC(=O)c2cc(-n3cnnc3)ccc2Cl)c1	none (no result: ELG1 DNA repair, ELG1 genotoxic, NPC1 prom act, Rab9 prom act)
CC(=O)NCCc1nc2cc(NC(=O)c3cccs3)ccc2n1C	ELG1 DNA repair inconclusive, NPC1 prom act inconclusive, Rab9 prom act 4.47µM, FLuc modulator inconclusive (no result: SMN2 splice enh)
COc1ccc(/C=N/NC(=O)c2ccn[nH]2)cc1CSc1ccccn1	ELG1 DNA repair inconclusive, ELG1 genotoxic inconclusive, NPC1 prom act inconclusive, Rab9 prom act inconclusive, FLuc modulator 11µM (no result: SMN2 splice enh)
COCCCNC(=O)c1ccc(Cn2c(=O)c3ccccc3n(CC(N)=O)c2=O)cc1	none (no result: ELG1 DNA repair, ELG1 genotoxic, NPC1 prom act, Rab9 prom act)
CCN1CCN(c2nc3c(c(=O)[nH]c(=O)n3C)n2CCSc2nc3ccccc3s2)CC1	ELG1 DNA repair inconclusive

Screening data (PubChem BioAssay)
